Inconclusive results are not listed. Unless noted, calls come from the whole dose curve.
tested on: not listed separately; test: Stat Signaling Pathway (AID 446; active = well fitted curve in either direction with a large enough effect, not every such curve was filed as active;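 note: ME-180 cervical cancer cells given 40 pM IL-6 alongside compound; SIE-controlled beta-lactamase reporter measured as 460/530 nm FRET emission ratio; % is set by controls: 0 for no effect and ±100 for the full control effect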); conditions: ME-180 (cervical carcinoma) SIE beta-lactamase reporter, IL-6 stimulated, 5 h; at 7.69 µM (top of the series) unless noted
Outline: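 Emission at 460 and 530 nm (excitation 405 nm) reports SIE-controlled beta-lactamase in ME-180 cells. Cells received compound with 40 pM IL-6 for 5 hrs at 37 C; data scaled between 300 pM IL-6 and 125 nM JAK-inhibitor controls.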

activity, negative = inhibition, inactive:
O=C(c1ccncc1)N1CCC2(CCCN(c3ncccn3)C2)CC1 5.19%, Cn1c(=O)c(-c2cc(F)cc(F)c2)nc2cnc(Oc3cccc(Cl)c3)nc21 7.63%, O=C(c1cnccn1)N1CCC2(CCCN(c3ccncc3)C2)CC1 -6.12%, O=C(Oc1ccccc1)N1CCC[C@@]2(CCN(c3ccccc3)C2)C1 -1.51%, O=C(c1csnn1)N1CCC[C@@]2(CCN(c3ccccc3)C2)C1 -7.17%, O=C(c1ccco1)N1CCC2(CC1)CCN(c1ccccn1)CC2 -0.852%, O=C(c1cccc(F)c1)N1CCC2(CC1)CCN(c1ccccn1)CC2 -4.99%, O=c1c(CCc2ccccc2)nc2cnc(Nc3ccccc3)nc2n1Cc1cccs1 -23.5%, O=C(c1cnccn1)N1CCC2(CC1)CCN(c1cccc(-c3ccccc3)c1)CC2 -13.7%, CC(=O)N1CCC2(CCN(Cc3ccc(C#N)cc3)CC2)CC1 6.19%, COc1ccc(C(=O)N2CCC3(CCCN(Cc4nccs4)C3)CC2)cc1 -4.62%, Cc1cccc(CNc2cc(-c3ccccc3C)ncn2)c1 -8.32%, N#Cc1ccc(CN2CCC3(CC2)CCN(C(=O)c2cnccn2)CC3)cc1 -7.54%, O=C(Nc1ccccc1)N1CCCC2(CCN(C(=O)c3cccc(F)c3)CC2)C1 -6.85%, COc1ccc(C(=O)N2CCC3(CCCN(c4ccccc4)C3)CC2)cc1 -0.767%, Cn1cccc1C(=O)N1CCC2(CCCN(Cc3nccs3)C2)CC1 -8.95%, O=C(c1ccncc1)N1CCC2(CCN(Cc3cc(C(F)(F)F)cc(C(F)(F)F)c3)CC2)CC1 -0.397%, O=C(c1cnccn1)N1CCC2(CC1)CN(Cc1ccccc1)C2 2.48%, O=C(c1csnn1)N1CCC2(CCCN(c3ccccn3)C2)CC1 9.35%, CN(C)Cc1ccccc1-c1cncnc1Nc1ccc(F)cc1 15.8%, O=C(Oc1ccccc1)N1CCC2(CC1)CCN(c1ccccn1)CC2 -7.33%, O=S(=O)(c1ccccc1)N1CCC2(CCCN(Cc3ccccc3)C2)CC1 5.57%, Cn1cccc1C(=O)N1CCC[C@@]2(CCN(c3cccc(-c4ccccc4)c3)C2)C1 -14.4%, O=C(c1ccco1)N1CCC2(CCCN(c3cccc(-c4ccccc4)c3)C2)CC1 -5.55%, N#Cc1ccc(CN2CCCC3(CCN(C(=O)c4cnccn4)CC3)C2)cc1 -1.62%, N#Cc1cccc(NC(=O)N2CCCC3(CCN(C(=O)c4ccncc4)CC3)C2)c1 1.51%, O=C(c1ccncc1)N1CCC[C@@]2(CCN(Cc3cc(C(F)(F)F)cc(C(F)(F)F)c3)C2)C1 -0.599%, Cc1noc(C)c1C(=O)N1CCC2(CC1)CCN(C(c1ccccc1)c1ccccc1)CC2 10.1%, COc1ccc(C(=O)N2CCC3(CCCN(c4ccc(-c5ccccc5)cc4)C3)CC2)cc1 0.229%

molecular target: Glucocorticoid receptor (Homo sapiens) (UniProt P04150); test: GR-GFP Redistribution (AID 450;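 active = compounds whose dose series gives a full or clear partial fitted curve of increased nuclear translocation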; note: potency is the fitted concentration of half-maximal effect); conditions: U2OS GR-GFP nuclear translocation, laser cytometry, 2 h
Sequence (P04150 whole entry, looked up, the tested form may be a part): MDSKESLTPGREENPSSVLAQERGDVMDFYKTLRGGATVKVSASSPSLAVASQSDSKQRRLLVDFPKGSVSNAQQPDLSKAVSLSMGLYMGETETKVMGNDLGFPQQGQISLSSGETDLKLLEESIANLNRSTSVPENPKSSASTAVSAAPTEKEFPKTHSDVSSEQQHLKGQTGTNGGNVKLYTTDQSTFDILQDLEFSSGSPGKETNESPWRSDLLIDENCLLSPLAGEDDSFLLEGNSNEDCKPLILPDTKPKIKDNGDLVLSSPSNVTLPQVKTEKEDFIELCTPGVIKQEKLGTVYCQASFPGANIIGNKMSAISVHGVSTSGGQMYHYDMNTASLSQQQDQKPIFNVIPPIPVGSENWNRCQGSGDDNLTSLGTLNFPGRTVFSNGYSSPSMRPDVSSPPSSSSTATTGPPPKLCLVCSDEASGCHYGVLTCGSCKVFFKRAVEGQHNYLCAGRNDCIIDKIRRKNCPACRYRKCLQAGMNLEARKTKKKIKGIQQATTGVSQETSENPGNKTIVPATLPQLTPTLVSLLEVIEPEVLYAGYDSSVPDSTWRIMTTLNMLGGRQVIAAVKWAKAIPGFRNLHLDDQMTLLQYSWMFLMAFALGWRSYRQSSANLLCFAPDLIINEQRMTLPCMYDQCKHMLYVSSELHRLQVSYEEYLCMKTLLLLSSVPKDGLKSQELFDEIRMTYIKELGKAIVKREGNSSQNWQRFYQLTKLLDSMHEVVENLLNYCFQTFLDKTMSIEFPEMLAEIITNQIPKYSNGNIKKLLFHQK

Potency, inactive:
Cn1c(=O)c(-c2cc(F)cc(F)c2)nc2cnc(Oc3cccc(Cl)c3)nc21 > 9.22 µM, COc1ccc(Oc2ncc3ncc(=O)n(Cc4cccc(OC)c4)c3n2)cc1 > 9.22 µM, N#CCCn1c(=O)cnc2cnc(Nc3ccccc3)nc21 > 9.22 µM, O=c1c(CCc2ccccc2)nc2cnc(Nc3ccccc3)nc2n1Cc1cccs1 > 9.22 µM, CCNc1ncc2nc(-c3cccs3)c(=O)n(-c3ccc(OC)cc3)c2n1 > 9.22 µM, Cc1cccc(CNc2cc(-c3ccccc3C)ncn2)c1 > 46 µM, O=c1c(-c2ccc(F)c(F)c2)nc2cncnc2n1Cc1ccccc1 > 9.22 µM, N#CCCn1c(=O)c(-c2cccs2)nc2cnc(Oc3ccccc3)nc21 > 9.22 µM, CN(C)Cc1ccccc1-c1cncnc1Nc1ccc(F)cc1 > 46 µM, COCCn1c(=O)c(-c2ccc(OC)cc2)nc2cnc(Nc3ccccc3)nc21 > 9.22 µM, COc1cccc(Cn2c(=O)c(-c3cccc(F)c3)nc3cncnc32)c1 > 9.22 µM, c1cncc(-c2nc(NCCN3CCOCC3)c3ccccc3n2)c1 > 46 µM, COCCn1c(=O)c(-c2cccs2)nc2cnc(OCc3ccccc3)nc21 > 9.22 µM

molecular target: Glucocorticoid receptor (Homo sapiens) (UniProt P04150); test: GR-EFC Redistribution (AID 451); conditions: CHO-K1 GR-EFC translocation, beta-gal luminescence, 2 h; note: potency is the fitted concentration of half-maximal effect
Outline: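 CHO-K1 cells stably expressing nuclear-localized β-gal enzyme acceptor and GR fused C-terminally to the enzyme donor fragment; ligand-driven nuclear translocation restores β-gal by complementation. Compounds titrated up to 46 uM final, 2 h at 37 °C; luminescence read.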

Potency, inactive:
O=C(c1ccncc1)N1CCC2(CCCN(c3ncccn3)C2)CC1 > 46 µM, O=C(c1cnccn1)N1CCC2(CCCN(c3ccncc3)C2)CC1 > 46 µM, COc1ccc(Oc2ncc3ncc(=O)n(Cc4cccc(OC)c4)c3n2)cc1 > 46 µM, O=C(Oc1ccccc1)N1CCC[C@@]2(CCN(c3ccccc3)C2)C1 > 46 µM, O=C(c1csnn1)N1CCC[C@@]2(CCN(c3ccccc3)C2)C1 > 46 µM, N#CCCn1c(=O)cnc2cnc(Nc3ccccc3)nc21 > 46 µM, O=C(c1ccco1)N1CCC2(CC1)CCN(c1ccccn1)CC2 > 46 µM, O=C(c1cccc(F)c1)N1CCC2(CC1)CCN(c1ccccn1)CC2 > 46 µM, O=c1c(CCc2ccccc2)nc2cnc(Nc3ccccc3)nc2n1Cc1cccs1 > 46 µM, O=C(c1cnccn1)N1CCC2(CC1)CCN(c1cccc(-c3ccccc3)c1)CC2 > 46 µM, CCNc1ncc2nc(-c3cccs3)c(=O)n(-c3ccc(OC)cc3)c2n1 > 46 µM, CC(=O)N1CCC2(CCN(Cc3ccc(C#N)cc3)CC2)CC1 > 46 µM, COc1ccc(C(=O)N2CCC3(CCCN(Cc4nccs4)C3)CC2)cc1 > 46 µM, Cc1cccc(CNc2cc(-c3ccccc3C)ncn2)c1 > 46 µM, N#Cc1ccc(CN2CCC3(CC2)CCN(C(=O)c2cnccn2)CC3)cc1 > 46 µM, O=C(Nc1ccccc1)N1CCCC2(CCN(C(=O)c3cccc(F)c3)CC2)C1 > 46 µM, O=c1c(-c2ccc(F)c(F)c2)nc2cncnc2n1Cc1ccccc1 > 46 µM, COc1ccc(C(=O)N2CCC3(CCCN(c4ccccc4)C3)CC2)cc1 > 46 µM, Cn1cccc1C(=O)N1CCC2(CCCN(Cc3nccs3)C2)CC1 > 46 µM, O=C(c1ccncc1)N1CCC2(CCN(Cc3cc(C(F)(F)F)cc(C(F)(F)F)c3)CC2)CC1 > 46 µM, N#CCCn1c(=O)c(-c2cccs2)nc2cnc(Oc3ccccc3)nc21 > 46 µM, O=C(c1cnccn1)N1CCC2(CC1)CN(Cc1ccccc1)C2 > 46 µM, O=C(c1csnn1)N1CCC2(CCCN(c3ccccn3)C2)CC1 > 46 µM, CN(C)Cc1ccccc1-c1cncnc1Nc1ccc(F)cc1 > 46 µM, N#Cc1cccc(NC(=O)N2CC3(CCN(C(=O)c4cnccn4)CC3)C2)c1 > 46 µM, O=C(Oc1ccccc1)N1CCC2(CC1)CCN(c1ccccn1)CC2 > 46 µM, COCCn1c(=O)c(-c2ccc(OC)cc2)nc2cnc(Nc3ccccc3)nc21 > 46 µM, COc1cccc(Cn2c(=O)c(-c3cccc(F)c3)nc3cncnc32)c1 > 46 µM, c1cncc(-c2nc(NCCN3CCOCC3)c3ccccc3n2)c1 > 46 µM, O=S(=O)(c1ccccc1)N1CCC2(CCCN(Cc3ccccc3)C2)CC1 > 46 µM, Cn1cccc1C(=O)N1CCC[C@@]2(CCN(c3cccc(-c4ccccc4)c3)C2)C1 > 46 µM, COCCn1c(=O)c(-c2cccs2)nc2cnc(OCc3ccccc3)nc21 > 46 µM, O=C(c1ccco1)N1CCC2(CCCN(c3cccc(-c4ccccc4)c3)C2)CC1 > 46 µM, N#Cc1ccc(CN2CCCC3(CCN(C(=O)c4cnccn4)CC3)C2)cc1 > 46 µM, N#Cc1cccc(NC(=O)N2CCCC3(CCN(C(=O)c4ccncc4)CC3)C2)c1 > 46 µM, O=C(c1ccncc1)N1CCC[C@@]2(CCN(Cc3cc(C(F)(F)F)cc(C(F)(F)F)c3)C2)C1 > 46 µM, Cc1noc(C)c1C(=O)N1CCC2(CC1)CCN(C(c1ccccc1)c1ccccc1)CC2 > 46 µM, COc1ccc(C(=O)N2CCC3(CCCN(c4ccc(-c5ccccc5)cc4)C3)CC2)cc1 > 46 µM

— PubChem BioAssay (NCATS)
